The nature of experiment [1]: qHTS to identify inhibitors of the type 1 interferon - major histocompatibility complex class I in skeletal muscle: primary screen against the NCATS Mechanism Interrogation Plate v5.0 (MIPE) Libary (AID 1347411). Note: nearly all actives have a fitted effect of over 65% in size. Note: potency is the fitted concentration of half-maximal effect. In outline:
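Cells were genome-edited human myoblasts carrying a HiBit tag on endogenous HLA-B. They were treated with IFN-beta (4.0 ng/ml) and titrated compounds (top 46 uM) for 24 hrs before lytic HiBiT detection.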
For orientation: Quantitative high-throughput screening tests each substance at several concentrations.

The target of experiment [2] is Calcium and integrin-binding protein 1 (Homo sapiens) (UniProt Q99828). Nature of the experiment: Primary qHTS for Identification of Calcium Integrin Binding Protein 1 (CIB1) Competitor (AID 1508620).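 Note: GST tagged CIB1 binding a fluorescein labelled alphaIIb integrin peptide tracer; top concentration of the series differs between compounds.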 The gist of the method: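 Fluorescence polarization competition: CIB1-GST (1 uM final) preincubated with compound 15 min at room temperature, then FITC-labeled alphaIIb peptide (100 nM final) added for another 15 min. Polarization read at Ex 480/Em 540.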

Inconclusive results are not listed. A call without a number means that no potency is given here. Active and inactive are the calls of the source. Calls come from the whole dose curve; as a rule, active = well fitted curve in the direction sought with a large enough effect; inconclusive = small, poorly fitted or top-dose-only effect, or another doubt; inactive = no such curve, though single readings can be large; an effect the other way counts as inactive or inconclusive.

Chain of Calcium and integrin-binding protein 1 (Homo sapiens) (Q99828 whole entry, looked up): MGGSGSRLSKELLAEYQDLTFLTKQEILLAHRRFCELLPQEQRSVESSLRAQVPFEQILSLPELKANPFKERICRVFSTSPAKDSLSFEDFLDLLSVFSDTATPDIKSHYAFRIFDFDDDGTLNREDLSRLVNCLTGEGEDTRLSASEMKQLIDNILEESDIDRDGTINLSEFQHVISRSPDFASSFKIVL

As to `Cc1cc(Nc2cc(N3CCN(C)CC3)nc(/C=C/c3ccccc3)n2)n[nH]1`, in experiment [1], the Potency was 5.23 µM (active). For the same compound, the Potency result in experiment [2] is “inactive”.

As to `CNC(=O)c1cc(Oc2ccc3nc(N[C@@H]4CCCC[C@H]4O)sc3c2)ccn1`, the Potency result in experiment [1] and in experiment [2] was “inactive” throughout.

Consider `CS(=O)(=O)c1ccc(-c2nnc(/C=C/c3nnc(-c4ccc(C#N)cc4)o3)n2-c2ccccc2Cl)nc1`, for which the Potency entry in experiment [1] and in experiment [2] was “inactive” in each case.

Consider `Nc1nc2c(c(=O)[nH]1)C[C@@H](CCc1ccc(C(=O)N[C@@H](CCC(=O)O)C(=O)O)cc1)CN2`, for which, in experiment [2], the Potency result is “inactive”.

With `CCN1CCN(Cc2ccc(NC(=O)Nc3ccc(Oc4cc(NC)ncn4)cc3)cc2C(F)(F)F)CC1`, the Potency in experiment [1] was 7.39 µM (active). In experiment [2], the Potency result was “inactive”.

`CC(C)c1c2cc(-c3ccnc(NC4CCC(NC5CCOCC5)CC4)n3)ccc2nn1C` (stereo unspecified): in experiment [1], the Potency was 0.104 µM (active). Further, the Potency result in experiment [2] was “inactive”.

As to `CCN1CCN(Cc2ccc(NC(=O)c3ccc(C)c(/C=C/c4cnc5[nH]ccc5c4OC)c3)cc2C(F)(F)F)CC1`, in experiment [1], the Potency is 6.58 µM (active). Moreover, the Potency entry in experiment [2] is “inactive”.

With `NC[C@@](O)(c1ccc(Cl)cc1)c1ccc(-c2cn[nH]c2)cc1`, the Potency in experiment [1] was 7.39 µM (active). In experiment [2], the Potency result is “inactive”.

As for `COc1ccc(Cl)c(Nc2nc3ccccc3nc2NS(=O)(=O)c2cccc(NC(=O)C(C)(C)N)c2)c1`, the Potency entry in experiment [1] and in experiment [2] was “inactive” throughout.

`CC1CCCCN1S(=O)(=O)c1ccc(N2CCCC2=O)cc1` (stereo unspecified): the Potency entry in experiment [2] was “inactive”.

Take `CNCc1ccc(-c2cc(-c3nc(-c4ccc(S(=O)(=O)C(C)C)cc4)cnc3N)on2)cc1`: the Potency result in experiment [1] and in experiment [2] was “inactive” throughout.

In the case of `COc1cc(NC(=O)Nc2cccc(CNC(=O)O[C@H]3CCOC3)c2)ccc1-c1cnco1`, in experiment [2], the Potency entry was “inactive”.

On to `C[C@H]1[C@H](O)O[C@@H]2O[C@@]3(C)CC[C@H]4[C@H](C)CC[C@@H]1[C@@]24OO3`, for which the Potency result in experiment [1] and in experiment [2] was “inactive” in each case.

For `O=C(NOCC(O)CO)c1ccc(F)c(F)c1Nc1ccc(I)cc1F` (stereo unspecified), the Potency entry in experiment [1] and in experiment [2] was “inactive” each time.

Consider `CC(C)CN(C[C@@H](O)[C@H](Cc1ccccc1)NC(=O)O[C@@H]1CO[C@H]2OCC[C@H]21)S(=O)(=O)c1ccc(N)cc1`, for which the Potency result in experiment [2] is “inactive”.

Take `O=C(O)c1ccc(CN2CCC(CN[C@@H]3C[C@H]3c3ccccc3)CC2)cc1`: the Potency result in experiment [1] and in experiment [2] was “inactive” throughout.

Turning to `O=C(NCc1cccc(O)c1)Nc1nc(-c2ccncc2)cs1`, the Potency in experiment [1] was 18.6 µM (active). Besides, in experiment [2], the Potency entry is “inactive”.

On to `Cc1ccc(S(=O)(=O)Cc2nc(-c3ccc(C(=O)NCc4cccnc4)cc3)oc2C)cc1`, for which the Potency entry in experiment [1] and in experiment [2] was “inactive” each time.

As to `COCCOc1ccc(N2CCN(CCn3ncc4c3nc(N)n3nc(-c5ccco5)nc43)CC2)cc1`, the Potency entry in experiment [1] and in experiment [2] was “inactive” throughout.

Take `CN(C)C/C=C/C(=O)Nc1cccc(C(=O)Nc2cccc(Nc3ncc(Cl)c(-c4c[nH]c5ccccc45)n3)c2)c1`: in experiment [1], the Potency was 0.658 µM (active). For the same compound, the Potency result in experiment [2] is “inactive”.

With `CC#CC(=O)N1CCC[C@H]1c1nc(-c2ccc(C(=O)Nc3ccccn3)cc2)c2c(N)nccn12`, the Potency entry in experiment [1] and in experiment [2] was “inactive” each time.

`Oc1ccc2nc(CN3CCC(Cc4ccccc4F)CC3)[nH]c2c1`: the Potency entry in experiment [2] is “inactive”.

Turning to `c1cc(Nc2cc(C3CC3)[nH]n2)nc(Nc2ccc3nc[nH]c3c2)n1`, the Potency in experiment [1] is 1.31 µM (active). In experiment [2], the Potency entry is “inactive”.

These data come from PubChem BioAssay (NCATS).
